# Source: PubChem (Broad Institute)
# Rows were chosen to be rich in hits. Some 7.4% of all compounds tested hit in one or more screens of this group.
# PD-1 reverse act – activators reversing PD-1 mediated T-cell inhibition; AID 2316; activation, % (no concentration beside the values); 29,000 tested, under 10 active; primary human CD4 T cells, PD-L1 beads, CellTiter-Glo 96 h; call rule not given here;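 note: 0% = median vehicle wells and 100% = positive control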
# MITF inhib – blocks MITF activity; 37,000 tested, 0.28% active; AID 2240; inhibition, % (test concentration not listed); TRPM1 promoter luciferase, luminescence, 24 h; in the data active = inhibition above about 85%; inconclusive = no clear call, values can overlap the other calls; inactive = below about 68%;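 note: human melanocyte line stably carrying TRPM1 promoter luciferase reporter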
# NOMO-1 viab – STK33 inhibitor candidate reducing NOMO-1 cell viability; NOMO-1 AML viability, CellTiter-Glo luminescence, 72 h; inhibition, % (no concentration beside the values); 37,000 tested, 7.5% active; in the data active = inhibition above about 80%; inconclusive = no clear call, values can overlap the other calls
# Hedgehog inh – blocks Sonic Hedgehog signaling. Shh-LIGHT2 Gli-luciferase reporter, 30 h. inhibition, % (test concentration not listed). 22,000 tested, 2.1% active. AID 2313;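 active = mean inhibition across valid replicates above about 65%, limit read from the data; inconclusive = mean under the limit, yet half or more replicates past it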;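 note: pathway switched on by Shh-conditioned medium diluted 1 in 25 in low serum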
# YB-1 expr inh – YB-1 expression inhibition | U2OS, qRT-PCR YB-1 vs CDIP delta delta Cp, 16 h; active compounds read high; zero = DMSO, each unit about twofold | delta delta Cp (YB-1 minus CDIP) (concentration not given with the values) | 30,000 tested, 0.37% active;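 active = delta delta Cp rounded down to an integer at or above 3, about 3 SD of DMSO wells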;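 note: higher means less YB-1 transcript or more CDIP transcript relative to DMSO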
# * marks the source's active call; other numbers are inactive results; ? = inconclusive; / = not tested or not shown.
SMILES,PD-1 reverse act,MITF inhib,NOMO-1 viab,Hedgehog inh,YB-1 expr inh
C[C@H]1CN([C@@H](C)CO)C(=O)c2cc(NC(=O)Cc3cn(C)c4ccccc34)ccc2O[C@@H]1CN(C)Cc1ccncc1,/,22,96*,/,0.3
CC(C)NC(=O)N(C)C[C@@H]1Oc2ccc(NS(=O)(=O)c3ccc(F)cc3)cc2CC(=O)N([C@H](C)CO)C[C@@H]1C,2,-12,18,-16,-0.071
C[C@@H]1CN([C@@H](C)CO)C(=O)c2cccc(NC(=O)CCCCCC(=O)Nc3ccccc3N)c2O[C@H]1CN(C)Cc1ccc(Cl)c(Cl)c1,-3,80,138*,/,-0.024
C[C@@H]1CN([C@@H](C)CO)C(=O)c2cc(NC(=O)Nc3ccc(C(F)(F)F)cc3)ccc2O[C@H]1CN(C)S(=O)(=O)c1ccc(Cl)cc1,-1,-17,93*,1,-0.065
C[C@H]1CN([C@@H](C)CO)C(=O)c2cccc(NC(=O)Nc3ccc(C(F)(F)F)cc3)c2O[C@@H]1CN(C)C(=O)Nc1ccc2c(c1)OCO2,/,-13,96*,-14,-0.62
CC1(C)c2ccccc2N(CCC(N)=O)C12C=Cc1c(ccc3ccccc13)O2 (centres undefined),0,39,88*,2,0.039
COc1ccc(/C=N/NC(=O)c2cccc(C(=O)NO)c2)cc1O,/,/,/,/,0.25
CNC[C@@H]1Oc2ccc(NC(=O)Nc3ccc(OC)cc3)cc2CC(=O)N([C@H](C)CO)C[C@@H]1C,2,-11,-6,20,0.29
C[C@H]1CN([C@@H](C)CO)C(=O)c2cccc(NC(=O)Nc3ccc4c(c3)OCO4)c2O[C@H]1CN(C)Cc1ccccc1,2,-5,65,9,0.76
CC(=O)N1N=C2c3ccccc3CCC2C1c1cccs1 (centres undefined),-1,27,-7,/,-0.092
CN(C)/C=C/C(=O)c1ccc2c(c1)CCO2,0,-27,110*,-55,0.16
COc1ccc(CN2C(=O)C(O)(CC(=O)c3ccc(Cl)s3)c3ccccc32)cc1OC (centres undefined),/,1,109*,/,/
C[C@@H]1CC[C@]2(C(=O)O)CC[C@]3(C)C(=CCC4[C@@]5(C)CC[C@@H](O)[C@](C)(C(=O)O)C5CC[C@]43C)C2[C@H]1C (some centres undefined),0,-1,8,-8,1.3
COc1ccc(CN2C(=O)C(O)(CC(=O)c3c(C)coc3C)c3ccccc32)cc1OC (centres undefined),/,22,50,/,/
C[C@@H]1O[C@@H](O[C@H]2[C@@H]3C=CO[C@@H](O[C@@H]4O[C@H](CO)[C@@H](O)[C@H](O)[C@H]4O)[C@@H]3[C@@]3(CO)O[C@@H]23)[C@H](OC(=O)/C=C/c2ccc(O)cc2)[C@H](O)[C@H]1O,/,/,/,65*,0.94
COc1cc(/C=C/C(=O)N2CCC=CC2=O)cc(OC)c1OC,/,62,119*,84*,0.098
Cc1noc(C)c1S(=O)(=O)Nc1ccc2c(c1)CC(=O)N([C@H](C)CO)C[C@@H](C)[C@H](CN(C)Cc1ccc(Cl)c(Cl)c1)O2,-2,-7,97*,15,-0.11
C[C@H]1CN([C@@H](C)CO)C(=O)Cc2cc(NS(=O)(=O)c3cccs3)ccc2O[C@H]1CN(C)Cc1ccc(Oc2ccccc2)cc1,1,-3,70,-5,0.15
S=c1[nH]nc(CSCc2cccc3ccccc23)n1C1CCCCC1,0,18,24,69*,-0.046
C[C@@H]1CN([C@H](C)CO)C(=O)c2cc(NC(=O)Nc3cccc4ccccc34)ccc2O[C@@H]1CN(C)Cc1ccc(C(=O)Nc2ccccc2N)cc1,-2,4,105*,/,-0.48
C[C@@H]1CN([C@H](C)CO)C(=O)c2cccc(NC(=O)Nc3ccc(C(F)(F)F)cc3)c2O[C@H]1CN(C)Cc1ccc(-c2ccccc2)cc1,/,10,110*,-4,0.61
C[C@H]1CN([C@@H](C)CO)C(=O)c2cc(NC(=O)Nc3ccccc3)ccc2O[C@H]1CN(C)Cc1ccc(C(=O)Nc2ccccc2N)cc1,0,8,?,/,0.42
O=C(CC1(O)C(=O)N(Cc2cccc3ccccc23)c2ccccc21)c1ccc(F)cc1 (centres undefined),/,45,84*,/,/
CCSc1nnc2c(n1)OC1(Nc3ccccc3-2)C(=O)Nc2ccc(Br)cc21 (centres undefined),-2,19,55,11,-0.4
C[C@@H]1CN([C@@H](C)CO)C(=O)c2cccc(NC(=O)Nc3ccc4c(c3)OCO4)c2O[C@@H]1CN(C)Cc1ccc(-c2ccccc2)cc1,-5,-8,116*,45,-0.14
SMILES,PD-1 reverse act,MITF inhib,NOMO-1 viab,Hedgehog inh,YB-1 expr inh
O=S(=O)(N[C@H]1CCN(Cc2ccc(OCCO)cc2)C1)c1cc(C(F)(F)F)ccc1Cl,/,/,/,/,-0.38
C[C@H]1CN([C@@H](C)CO)C(=O)c2cc(NC(=O)CCC(F)(F)F)ccc2O[C@@H]1CN(C)Cc1ccc2c(c1)OCO2,2,0,-3,/,0.013
C[C@H](CO)N1C[C@H](C)[C@@H](CN(C)Cc2ccc(Oc3ccccc3)cc2)Oc2ccc(NS(C)(=O)=O)cc2C1=O,/,-2,-12,21,-0.17
C[C@@H]1CCCCO[C@@H](CN(C)CC2CCCCC2)[C@@H](C)CN([C@H](C)CO)C(=O)c2cc(NC(=O)Nc3cccc4ccccc34)ccc2O1,-11,-20,112*,-10,-0.33
CC(C)NC(=O)Nc1cccc2c1O[C@H](CN(C)CC1CC1)[C@@H](C)CN([C@@H](C)CO)C2=O,2,-5,14,-21,-0.049
CC(C)(C)C1CCC2(CC1)C(C#N)C2(C#N)C(=O)c1ccccc1 (centres undefined),-6,85*,125*,?,0.058
C[C@@H]1CN([C@H](C)CO)C(=O)c2cccc(NC(=O)c3nc4ccccc4s3)c2O[C@@H]1CN(C)Cc1ccccc1,/,-22,55,21,0.11
COc1ccc(CN(C)C[C@H]2Oc3ccc(NC(=O)Nc4ccc(OC)cc4)cc3C(=O)N([C@@H](C)CO)C[C@@H]2C)cc1,/,-3,13,/,-0.044
Cc1ccc(C)c(C(Nc2ccccn2)c2ccc3ccc(C)nc3c2O)c1 (centres undefined),-13,44,107*,/,/
COc1ccc(S(=O)(=O)Nc2cccc3c2O[C@H](CN(C)Cc2ccc(C(=O)Nc4ccccc4N)cc2)[C@H](C)CN([C@H](C)CO)C3=O)cc1,-1,7,128*,/,-0.35
O=c1cc(-c2ccccc2)nc2nc(NCc3cccc([N+](=O)[O-])c3)[nH]n12,2,-19,25,/,/
COC(=O)c1ccc(OC(=O)CS(=O)c2ccc(C(F)(F)F)cc2[N+](=O)[O-])cc1 (centres undefined),/,26,109*,/,/
Cc1cc(C)c(S(=O)(=O)N(C)CC(=O)Nc2cc(Cl)ccc2C)c(C)c1,-2,11,33,/,/
Cc1noc(C)c1NC(=O)Nc1cccc2c1O[C@H](CN(C)C(=O)NC1CCCCC1)[C@H](C)CN([C@H](C)CO)C2=O,1,-5,20,-6,-0.28
C[C@@H]1CN([C@H](C)CO)C(=O)c2cccc(NC(=O)C3CCOCC3)c2O[C@H]1CN(C)Cc1ccncc1,3,-10,-19,-11,-0.0034
